MITF inh = blocks human microphthalmia-associated transcription factor; AlphaScreen MITF homodimerization, bead proximity signal; AID 1259374; O75030; inhibition, % at 2.6 µM; actives 0.91% (n = 650,000); in the data active = inhibition above about 50%
Target sequence (O75030 whole entry, looked up): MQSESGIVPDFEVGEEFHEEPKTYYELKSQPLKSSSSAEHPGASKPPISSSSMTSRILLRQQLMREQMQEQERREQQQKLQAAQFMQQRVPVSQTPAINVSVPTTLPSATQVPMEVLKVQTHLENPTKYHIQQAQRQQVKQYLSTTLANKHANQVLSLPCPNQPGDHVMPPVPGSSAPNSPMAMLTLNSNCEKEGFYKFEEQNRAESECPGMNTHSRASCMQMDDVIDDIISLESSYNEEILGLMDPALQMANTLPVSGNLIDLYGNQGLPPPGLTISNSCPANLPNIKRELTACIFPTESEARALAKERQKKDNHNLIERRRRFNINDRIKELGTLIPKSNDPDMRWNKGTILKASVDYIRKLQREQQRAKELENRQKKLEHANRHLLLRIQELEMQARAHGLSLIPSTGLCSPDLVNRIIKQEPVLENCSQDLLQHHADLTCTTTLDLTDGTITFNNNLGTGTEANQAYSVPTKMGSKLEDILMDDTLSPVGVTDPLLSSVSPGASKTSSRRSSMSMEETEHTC
TEAD-YAP block = TEAD-YAP interaction inhibition; actives 1.4% (n = 640,000); AID 1259422; inhibition, % at 9.12 µM; HEK-TIYL cells, TEAD-Gal4/YAP UAS-luciferase luminescence; in the data active = inhibition above about 32%
FBW7 act = human FBW7 E3 ligase activation, primary screen; Q969H0; AlphaScreen FBW7–phospho-cyclin E peptide binding, activator screen; normalized activity (activation), % at 26.1 µM; actives 0.13% (n = 650,000); in the data active = normalized activity above about 1.9%;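 also: purified mutant Fbw7 with reduced substrate affinity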
GPR151 ag = human GPR151 activation; Q8TDV0; PathHunter beta-arrestin GPR151 cells, luminescence; activation, % at 11.2 µM; actives 1% (n = 650,000); in the data active = activation above about 4.9%
MITF confirm = confirmation of human MITF inhibitors; shares compounds with MITF inh; AlphaScreen MITF homodimerization, biotin/His-MITF beads; inhibition, % at 2.6 µM; actives 16% (n = 4,700); AID 1259372;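 active = inhibition above a cutoff derived from the DMSO control wells, cut at about 28% in these data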;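 also: inhibitors lower the bead chemiluminescence by keeping MITF from dimerizing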
AlphaScreen intf2 = AlphaScreen optical interference, counter-screen; LysRS AlphaScreen counterscreen, signal interference, triplicate; actives 7.6% (n = 4,700); inhibition, % at 2.6 µM; shares compounds with MITF inh;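 active = inhibition above a cutoff derived from the DMSO control wells, cut at about 30% in these data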
Of the large screens only hits and unclear results are named; the others gave an inactive call (follow-up assays come after a bar, where shown). Only some compounds are listed: those with a hit (about 3.5% of all), similar ones and a draw of the others.

CCN(CC)C(=O)C1CC(=O)c2sc(NC(=O)c3ccc4c(c3)OCO4)nc2C1 (stereo not given)	none
Cc1ccc(-c2csc3nc(CNCCN(C)C)[nH]c(=O)c23)cc1	MITF inh 96 | MITF confirm inactive | AlphaScreen intf2 83
COc1cccc(NC(=O)CN(C)CC(=O)Nc2ccc(C)c(F)c2)c1	MITF inh 91 | MITF confirm inactive | AlphaScreen intf2 inactive
COc1ccc2c(=O)cc(-c3ccccc3)oc2c1	none
CC1CCC(N2CCN(Cc3ccc([N+](=O)[O-])cc3)CC2)CC1 (stereo not given)	MITF inh 65 | MITF confirm inactive | AlphaScreen intf2 inactive
O=C(CCN1CCN(C/C=C/c2ccccc2)CC1)Nc1ccc(F)cc1	none
COC(=O)CCN1CCN(S(=O)(=O)c2ccccc2Br)CC1	MITF inh 84.6 | MITF confirm inactive | AlphaScreen intf2 inactive
COc1ccc(C(=O)NC(=S)NC2CCS(=O)(=O)C2)cc1 (stereo not given)	none
Cc1cc(NCCc2ccccc2)nc(-c2ccccc2O)n1	MITF inh 82 | MITF confirm inactive | AlphaScreen intf2 inactive
O=C(N/N=C\c1ccccc1O)c1n[nH]c([N+](=O)[O-])n1	none
COc1ccccc1CN1CCC(N2CCN(c3ccccc3)CC2)CC1	MITF inh 68 | MITF confirm inactive | AlphaScreen intf2 inactive
COc1cccc(S(=O)(=O)N2CCN(c3ccc(-c4ccccn4)nn3)CC2)c1	none
COc1ccc(N2CC(NC(=O)NCc3cccnc3)CC2=O)cc1 (stereo not given)	none
CC(C)CC(=O)N1CCN(Cc2ccncc2)CC1	MITF inh 65 | MITF confirm inactive | AlphaScreen intf2 inactive
Oc1ccc([C@H]2Oc3cc(O)cc(O)c3C[C@H]2O)cc1	none
CCOc1ccc(C(=O)C2CCN(C(=S)NC)CC2)cc1	none
NC(C(=O)N1CCC(Nc2ccc3[nH]ncc3c2)CC1)c1ccc(Cl)cc1 (stereo not given)	MITF inh 74.4 | MITF confirm inactive | AlphaScreen intf2 inactive
CC(C)C[C@@H]1NC(=O)[C@H]2CN(C(=O)c3ccc(OC(F)(F)F)cc3)CCN2C1=O	none
CCC(C)NCCOc1ccccc1C (stereo not given)	none
Cc1cc(Cl)c(OCCOCCN2CCN(C)CC2)c(Br)c1	MITF inh 77.5 | MITF confirm inactive | AlphaScreen intf2 inactive
CCN1C=CC(=C(/C=C2\C=CC=CC2=O)CS(=O)(=O)O)C=C1	MITF inh 65 | MITF confirm inactive | AlphaScreen intf2 inactive
Cc1ccc(NC(=O)C23CC4CC(CC(C4)C2)C3)c([N+](=O)[O-])c1	none
Cc1ccc(C(c2ccc(C)o2)c2ccccc2N)o1	MITF inh 67 | MITF confirm inactive | AlphaScreen intf2 inactive
CCOC(=O)c1nnn(CC(=O)Nc2ccccc2[N+](=O)[O-])c1C(=O)OCC	none
CCOC(=O)C(Cl)NNc1ccccc1[N+](=O)[O-] (stereo not given)	MITF inh 72 | MITF confirm inactive | AlphaScreen intf2 inactive
O=C(CN1CCN(CC(=O)c2ccco2)CC1)NCc1ccccc1Cl	MITF inh 66 | MITF confirm inactive | AlphaScreen intf2 inactive
COc1ccc(CN2CCN(Cc3ccco3)CC2)c(OC)c1	MITF inh 73 | MITF confirm inactive | AlphaScreen intf2 inactive
COc1ccc(/C=N/Nc2ccc3ccccc3n2)cc1	none
COc1ccc(-c2nc(SCC(=O)O)c3c(=O)n(C)c(=O)n(C)c3n2)cc1	none
COc1cccc(CN2CCN(C3CCC(C)CC3)CC2)c1 (stereo not given)	MITF inh 70 | MITF confirm inactive | AlphaScreen intf2 inactive
CCSc1nnc(NC(=O)c2cc(S(=O)(=O)N3CCCCC3)ccc2Cl)s1	MITF inh 57 | MITF confirm inactive | AlphaScreen intf2 inactive
CCc1nnc2sc(-c3ccc(NC(=O)C(C)(C)C)cc3)nn12	MITF inh 53.8 | MITF confirm inactive | AlphaScreen intf2 inactive
Cc1ccc2onc(CC(=O)Nc3ccc4c(c3)OCCO4)c2c1	none
COc1cccc(CN2CCN(Cc3ccc(C(F)(F)F)cc3)CC2)c1	MITF inh 81 | MITF confirm inactive | AlphaScreen intf2 inactive
CCC(=O)Nc1ccc(C(=O)Nc2ccc(C#N)cc2)cc1	none

Screening data from PubChem.
